Data from PubChem BioAssay (NCI).
The panel holds about 79,000 compounds, 15% with a hit somewhere; the sample as a whole holds those more often. Unmarked numbers belong to inactive results. Calls of active or inactive are those of the source. Cut-off read from the data, not from the text of the source: active = growth inhibition above about 70%; inactive = the rest.

What was measured:
[1] = NCI Yeast Anticancer Drug Screen. Data for the rad50 strain (AID 155);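 note: 0% = growth of vehicle-only cultures of the same strain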; settings: S. cerevisiae rad50 strain growth inhibition; at 50.0 µM; hits give high values
In short: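 Genetically altered yeast (DNA repair pathway); compound treatment; growth inhibition vs vehicle ctrl.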

[2] = NCI Yeast Anticancer Drug Screen. Data for the mec2-1 strain (AID 157); settings: S. cerevisiae mec2-1 strain, at 50.0 µM, hits give high values
In short: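 Readout is yeast growth inhibition, normalised to vehicle-treated controls, in the mec2-1 strain exposed to compound.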

[3] = NCI Yeast Anticancer Drug Screen. Data for the sgs1 mgt1 strain (AID 161);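 note: 0% = growth of cultures given vehicle only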; settings: S. cerevisiae sgs1 mgt1 strain, at 50.0 µM, hits give high values
In short: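 Yeast cells carrying a defined DNA-repair defect were exposed to test compounds. Growth inhibition was measured relative to vehicle-treated controls.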

[4] = NCI Yeast Anticancer Drug Screen. Data for the cln2 rad14 strain (AID 165);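 note: 0% = growth equal to vehicle treated cultures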; settings: S. cerevisiae cln2 rad14 strain, at 50.0 µM, hits give high values
In short: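 Relative to vehicle controls, growth inhibition of compound-treated cln2 rad14 yeast was recorded.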

[5] = NCI Yeast Anticancer Drug Screen. Data for the bub3 strain (AID 167); settings: S. cerevisiae bub3 mutant strain, at 50.0 µM, hits give high values
In short: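 Yeast carrying a defined mutation is treated with each compound, and growth is compared with that of vehicle-exposed cells to give inhibition.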

[6] = NCI Yeast Anticancer Drug Screen. Data for the mlh1 rad18 strain (AID 175); settings: S. cerevisiae mlh1 rad18 strain growth inhibition; at 50.0 µM; hits give high values
In short: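 Test agents were incubated with a yeast strain of defined genotype (DNA damage repair defect). Inhibition of growth was derived by comparison with vehicle-exposed cultures.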

C=CCn1c(=S)sc2c(=O)[nH]cnc21
growth inhibition [1]: 14.6% | growth inhibition [2]: 1.7% | growth inhibition [3]: 25.8% | growth inhibition [4]: 22.3% | growth inhibition [5]: 8.15% | growth inhibition [6]: 11.4%

O=C(O)c1cc(N2C(=O)c3ccc4c5ccc6c7c(ccc(c8ccc(c3c48)C2=O)c75)C(=O)N(c2ccc(O)c(C(=O)O)c2)C6=O)ccc1O
growth inhibition [1]: -8.4% | growth inhibition [2]: 10% | growth inhibition [3]: 3.2% | growth inhibition [4]: 34% | growth inhibition [5]: 1.65% | growth inhibition [6]: 26.3%

C#CCN(CCO)Cc1ccccc1
growth inhibition [1]: -3.4% | growth inhibition [2]: -18.6% | growth inhibition [3]: -3.75% | growth inhibition [4]: 9.25% | growth inhibition [5]: -4% | growth inhibition [6]: 2.7%

O=C1c2ccccc2C(=O)c2c(Nc3ccc(Nc4cccc5c4C(=O)c4ccccc4C5=O)c4c3C(=O)c3ccccc3C4=O)cccc21
growth inhibition [1]: -28.4% | growth inhibition [2]: -39% | growth inhibition [3]: 4.7% | growth inhibition [4]: -3.2% | growth inhibition [5]: -19.3% | growth inhibition [6]: -26.8%

COc1cc(-c2cccs2)sc1-c1cccs1
growth inhibition [1]: 10.4% | growth inhibition [2]: -7.15% | growth inhibition [3]: 31.4% | growth inhibition [4]: 8.95% | growth inhibition [5]: 19.6% | growth inhibition [6]: 13.2%

CC(C)C(C)(C)C(N)=O
growth inhibition [1]: -4.5% | growth inhibition [2]: -0.95% | growth inhibition [3]: -9.1% | growth inhibition [4]: 13.9% | growth inhibition [5]: 19.6% | growth inhibition [6]: 0.95%

c1ccc2c3c(ccc2c1)CCCC3
growth inhibition [1]: 7.5% | growth inhibition [2]: -2.15% | growth inhibition [3]: 2.9% | growth inhibition [4]: -8% | growth inhibition [5]: 15.9% | growth inhibition [6]: 0.7%

CCOc1cc(=O)cc2n(-c3cc(OCC)c(OC)c(OCC)c3)c3ccccc3nc1-2
growth inhibition [1]: 38% | growth inhibition [2]: 11.7% | growth inhibition [3]: 23.6% | growth inhibition [4]: 21.9% | growth inhibition [5]: -1.4% | growth inhibition [6]: -1.2%

C=CC12CCC(CC1)n1c(=O)n(C)c(=O)n12
growth inhibition [1]: -8.05% | growth inhibition [2]: -11.7% | growth inhibition [3]: -11.4% | growth inhibition [4]: -34.5% | growth inhibition [5]: -18% | growth inhibition [6]: -6.8%

Cn1c(=O)c2c(nc(C(=N)SCC(=O)O)n2C)n(C)c1=O
growth inhibition [1]: 3.1% | growth inhibition [2]: 16.4% | growth inhibition [3]: 15.8% | growth inhibition [4]: 55% | growth inhibition [5]: -44.8% | growth inhibition [6]: 3.8%

N#Cc1c(O)cc(=O)n2c1[nH]c1ccccc12
growth inhibition [1]: -15.2% | growth inhibition [2]: -24.3% | growth inhibition [3]: -22% | growth inhibition [4]: -10.3% | growth inhibition [5]: 10.5% | growth inhibition [6]: -4.15%

CCOC(=O)c1c(N)sc2c1C(C(=O)OCC)CCCC2 (stereo not drawn)
growth inhibition [1]: -11.1% | growth inhibition [2]: 7.5% | growth inhibition [3]: 27.3% | growth inhibition [4]: -16.2% | growth inhibition [5]: 37.5% | growth inhibition [6]: 38.2%

O=C(NCCCCCCNC(=O)NCc1ccco1)NCc1ccco1
growth inhibition [1]: -22.7% | growth inhibition [2]: -28.2% | growth inhibition [3]: -28.1% | growth inhibition [4]: -15.7% | growth inhibition [5]: 0.05% | growth inhibition [6]: -19.9%

Cc1cc(NS(=O)(=O)c2ccc(NC(=O)c3ccc(Cl)c4c(Nc5ccc(S(=O)(=O)N=C(N)N)cc5)c5ccccc5nc34)cc2)no1
growth inhibition [1]: 29.9% | growth inhibition [2]: 42.1% | growth inhibition [3]: 31.6% | growth inhibition [4]: 34.5% | growth inhibition [5]: 26.4% | growth inhibition [6]: 53.5%

CCCCCN(CCCCC)C(=O)C(C)Br (stereo not drawn)
growth inhibition [1]: -3.6% | growth inhibition [2]: -12.9% | growth inhibition [3]: 12.8% | growth inhibition [4]: -12.9% | growth inhibition [5]: 44.9% | growth inhibition [6]: 3.1%

CC(=O)C(C)(C)Cc1cc(C(C)(C)CC=O)on1
growth inhibition [1]: -2.25% | growth inhibition [2]: -0.8% | growth inhibition [3]: -12.4% | growth inhibition [4]: 5.35% | growth inhibition [5]: 29.1% | growth inhibition [6]: 4.95%

CN(C)c1ccc(/C=N\NC(=S)Nc2ccc3cn[nH]c3c2)cc1
growth inhibition [1]: 20.9% | growth inhibition [2]: -10.9% | growth inhibition [3]: -1.15% | growth inhibition [4]: 8.1% | growth inhibition [5]: 23.3% | growth inhibition [6]: -9.5%

Nc1c2cc3c(cc2c[n+]2ccc4ccccc4c12)OCO3
growth inhibition [1]: 38.9% | growth inhibition [2]: 44% | growth inhibition [3]: 32.6% | growth inhibition [4]: 19.9% | growth inhibition [5]: 43.9% | growth inhibition [6]: 54.5%

Nc1nc(SCC(=O)O)nc2nc[nH]c12
growth inhibition [1]: -0.15% | growth inhibition [2]: 3.15% | growth inhibition [3]: -13.3% | growth inhibition [4]: -32% | growth inhibition [5]: -7.5% | growth inhibition [6]: 4.95%

CC(C)OC(=O)c1cccnc1
growth inhibition [1]: 16.5% | growth inhibition [2]: 2.2% | growth inhibition [3]: 7.05% | growth inhibition [4]: -39% | growth inhibition [5]: -1.35% | growth inhibition [6]: -2.45%

CC(C)C(N)C(=O)NO (stereo not drawn)
growth inhibition [1]: -17.1% | growth inhibition [2]: 17.9% | growth inhibition [3]: -13.4% | growth inhibition [4]: 5.05% | growth inhibition [5]: -1.7% | growth inhibition [6]: -7.3%

CCNC(=O)C1Cc2ccccc2N(CC)C1 (stereo not drawn)
growth inhibition [1]: -13.4% | growth inhibition [2]: -6.65% | growth inhibition [3]: -0.75% | growth inhibition [4]: -12.2% | growth inhibition [5]: -1.9% | growth inhibition [6]: 2.75%

CCN(CC)CCOC(C)=O
growth inhibition [1]: 8.25% | growth inhibition [2]: -15.7% | growth inhibition [3]: -19.4% | growth inhibition [4]: 0.7% | growth inhibition [5]: -11.1% | growth inhibition [6]: -26.3%

O=C1O/C(=C(\Br)c2ccccc2)c2ccccc21
growth inhibition [1]: 52.9% | growth inhibition [2]: -1.4% | growth inhibition [3]: 55.2% | growth inhibition [4]: 4.2% | growth inhibition [5]: 29.1% | growth inhibition [6]: 31.6%

CCOC(=O)C1=NC(c2ccccc2)(c2ccccc2)OC1=C(Cl)Cl
growth inhibition [1]: 0.8% | growth inhibition [2]: -16.4% | growth inhibition [3]: -0.2% | growth inhibition [4]: 19.8% | growth inhibition [5]: -11.4% | growth inhibition [6]: -10.5%

COc1ccc(CCNC(=O)Cc2cc(OCc3ccccc3)c(OC)cc2[N+](=O)[O-])cc1OC
growth inhibition [1]: 36.1% | growth inhibition [2]: 8.4% | growth inhibition [3]: 25.5% | growth inhibition [4]: 0.8% | growth inhibition [5]: -4.2% | growth inhibition [6]: 6.9%

COC(=O)C(O)c1ccc(C(C)C)cc1 (stereo not drawn)
growth inhibition [1]: -34.5% | growth inhibition [2]: -18.6% | growth inhibition [3]: -13.9% | growth inhibition [4]: -33.2% | growth inhibition [5]: -26.4% | growth inhibition [6]: -9.2%

CC(Cc1ccccc1)Nc1ccccc1 (stereo not drawn)
growth inhibition [1]: 17.8% | growth inhibition [2]: 3.5% | growth inhibition [3]: 31.4% | growth inhibition [4]: -10.3% | growth inhibition [5]: -12.5% | growth inhibition [6]: 62.4%

CC(=O)/C(C=Nc1c(C)n(C)n(C)c1=O)=C(/O)c1ccccc1
growth inhibition [1]: 0.15% | growth inhibition [2]: 4.05% | growth inhibition [3]: -10.4% | growth inhibition [4]: 7.55% | growth inhibition [5]: -19.6% | growth inhibition [6]: 16%

C#CC(C)(O)CC(C)C (stereo not drawn)
growth inhibition [1]: 1.9% | growth inhibition [2]: -1.2% | growth inhibition [3]: -8.6% | growth inhibition [4]: -73.7% | growth inhibition [5]: 6.65% | growth inhibition [6]: -71.7%

CC(=O)OCC1OC(c2ccccc2)C/C(=N/O)C1OC(C)=O (stereo not drawn)
growth inhibition [1]: 90.8% (active) | growth inhibition [2]: 98.5% (active) | growth inhibition [3]: 97.8% (active) | growth inhibition [4]: 96.8% (active) | growth inhibition [5]: 87.8% (active) | growth inhibition [6]: 97.7% (active)

COn1nnc2ccccc21
growth inhibition [1]: -21% | growth inhibition [2]: -13.8% | growth inhibition [3]: -19.9% | growth inhibition [4]: 5.15% | growth inhibition [5]: 7.9% | growth inhibition [6]: -18.1%

N#CCCN(C(=O)COc1ccc(Cl)cc1Cl)C1CCCCC1
growth inhibition [1]: 85% (active) | growth inhibition [2]: 87.7% (active) | growth inhibition [3]: 73% (active) | growth inhibition [4]: 87.2% (active) | growth inhibition [5]: 89.3% (active) | growth inhibition [6]: 95% (active)

CSc1nnc(COc2ccc(Cl)cc2)o1
growth inhibition [1]: 22.3% | growth inhibition [2]: 5.75% | growth inhibition [3]: 26.1% | growth inhibition [4]: 29.4% | growth inhibition [5]: 12.8% | growth inhibition [6]: 20.7%

Cc1ccccc1CN(C)CCCO
growth inhibition [1]: 4.1% | growth inhibition [2]: -13% | growth inhibition [3]: -16.8% | growth inhibition [4]: -16.1% | growth inhibition [5]: -3.85% | growth inhibition [6]: 1.05%

Brc1c(CCc2ccc3ccccc3c2Br)ccc2ccccc12
growth inhibition [1]: 0.1% | growth inhibition [2]: 10.2% | growth inhibition [3]: 13.2% | growth inhibition [4]: -6.75% | growth inhibition [5]: -2.8% | growth inhibition [6]: 19.6%

SC1CCCN(Cc2ccccc2)C1 (stereo not drawn)
growth inhibition [1]: 24.9% | growth inhibition [2]: 4.9% | growth inhibition [3]: 2.15% | growth inhibition [4]: 33.8% | growth inhibition [5]: 8.9% | growth inhibition [6]: 17.6%

CNOCc1ccc(C(=O)NC(C)C)cc1
growth inhibition [1]: 12.2% | growth inhibition [2]: 17.6% | growth inhibition [3]: 2.8% | growth inhibition [4]: -30.9% | growth inhibition [5]: 11.7% | growth inhibition [6]: 17.5%
